# How the values were obtained:
# Test in all cases: PBM binding z-score (relative to random genomic background probes); higher = stronger binding; sequences stand for … in GC…GCGATTGACAGCGTAGAATGAAGG
# [1] = test system: FXR:RXRa (NR concentration 270 nM, RXRa partner concentration 90 nM)
# Outline: (§1)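 Ligand-free nuclear receptor dimers were bound for 1 h to custom Agilent 4×180K protein-binding microarrays. Detection used antibodies against each partner (one per run). Binding z-scores rest on regression-normalized fluorescence, with random background probes as the reference.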
# [2] = test system: LXRa:RXRa (NR concentration 270 nM, RXRa partner concentration 90 nM)
# Outline: as §1
# [3] = test system: LXRa homodimer (NR concentration 270 nM)
# Outline: as §1
# [4] = test system: LXRb:RXRa (NR concentration 270 nM, RXRa partner concentration 90 nM)
# Outline: as §1
# [5] = test system: LXRb homodimer (NR concentration 270 nM)
# Outline: as §1
# [6] = test system: PPARa:RXRa (NR concentration 270 nM, RXRa partner concentration 90 nM)
# Outline: as §1
# [7] = test system: PPARg:RXRa (NR concentration 180 nM, RXRa partner concentration 90 nM)
# Outline: as §1
# [8] = test system: PPARg:RXRa 270nM:90nM, anti-RXR (NR concentration 270 nM, RXRa partner concentration 90 nM)
# Outline: as §1
# [9] = test system: PPARg:RXRa 30nM:10nM, anti-RXR (NR concentration 30 nM, RXRa partner concentration 10 nM)
# Outline: as §1
# [10] = test system: PPARg:RXRa 90nM:30nM, anti-RXR (NR concentration 90 nM, RXRa partner concentration 30 nM)
# Outline: as §1
Sequence,PBM binding z-score [1],PBM binding z-score [2],PBM binding z-score [3],PBM binding z-score [4],PBM binding z-score [5],PBM binding z-score [6],PBM binding z-score [7],PBM binding z-score [8],PBM binding z-score [9],PBM binding z-score [10]
AATACAGGGTCATCGTTGGCCAGAGTACGCACAG,7.42,6.21,2.13,4.57,1.5,5.96,6.68,5.97,2.51,4.75
CAGCCTAGGTCAGGGCCAGTAAAGGAGGAACGTT,1.69,0.93,-0.563,0.471,-1.1,2.26,0.751,0.991,-0.53,0.142
GATACCGGGTCAGCTAGAGGCCAGAGTATGGAAA,2.65,1.51,-0.9,1.21,-1.03,3.5,2.92,2.42,0.487,1.18
CTCGAAAGGCCGGTTGAGGTGAGTATACGGATAA,-0.00227,-0.411,-0.91,-0.654,-0.709,-0.134,-0.122,-0.607,-0.213,-0.48
AGTCAAGGTTCACTAGGTAACGTAAGATTCAGCT,3.03,3.03,0.713,1.93,0.445,3.59,4.38,4.46,1.58,3.65
GGAACGAGGGCATTAGAGTTGATAGCATGGCGAT,0.899,2.35,-0.104,0.257,-0.699,1.22,0.982,0.676,0.105,0.129
AATACAGGTTCACTAGGCCAGAGTAGGTACGAAT,1.7,2.58,0.711,1.5,0.333,3.19,3.24,2.98,0.739,1.97
GCATAGAGGTAATACAAGGTGAAAGTCCGATTGT,1.25,3.39,-0.00697,1.1,-0.79,1.51,0.691,0.857,0.448,0.729
GATACAGGGACAGCTAGAGGCCAGAGTATGGAAA,-0.243,-0.821,-0.464,-0.674,-0.57,-0.178,0.636,-0.579,-0.2,-0.369
TCGAGTAGGTTAGTCGGGGGATTCAGCCAACATA,0.552,0.506,-0.00348,2.06,6.46,1.13,0.0949,1.49,1.26,1.28
TGGATGAGGTTATAAGATCAGGGAACGTTGCAAA,1.51,1.26,0.181,1.52,0.594,2.42,0.897,1.54,0.844,1.35
TCTAGTTTGTCACGGAGGTCACACACGACGGGTA,3.46,3.54,2.3,3.26,1.43,3.88,2.25,3.52,3.81,3.66
AGATGTAGGTTAAGGGTCATTCAGGTTGGTTCGC,5,5.02,2.97,4.61,1.63,6.45,11,9.78,9.52,10.7
TCCTGTAGATCAGCAGGTTAAGAAAGCTGGCCAA,0.47,0.36,-0.398,0.304,-0.639,0.87,-0.289,1.6,2.43,1.83
ATACCAAGGTGATCGTGACGTCGTTGATACTAAC,0.364,0.342,0.147,0.547,-0.176,0.36,0.582,0.302,-0.0759,0.172
CCTACTGGGCCAGGGTCATTGATCAGTCAAAGCA,2.51,2.16,0.0124,2.58,-1.02,4.14,3.23,3.68,0.898,2.87
CGAACTAGGTCATTGATAGGACAGTGAATAGTAA,3.4,2.63,0.471,1.82,-0.194,4.38,7.14,5.99,3.25,5.56
CCAGACAGGTTAAAGGTAACTCAGTCTGGTACGC,1.95,1.84,0.195,1.63,-0.137,3.7,4.55,4.78,3.23,5.29
TCTATTAGTTGATTAGGGCAACAGAAACAGCGGA,0.997,0.779,0.0498,0.646,0.947,1.01,0.317,1.96,3.53,2.85
TATCGGAGGACACGAAGGTCAGAGCTTTCCAGAG,1.17,1.65,1.08,1.14,-0.0992,1.88,0.951,1.18,0.288,0.613
GGAACGAGTGCATTCGAGTTGATAGCATGGCGAT,-0.159,0.374,-0.89,-0.659,-1.1,-0.426,0.302,-0.652,-0.79,-1.09
TATACAGGGTCAAAGGCCAGAGTCCGAATGTCGA,6.58,6.06,2.35,4.71,2.55,5.85,7.34,7.02,4.84,6.68
AGAATGAGATTATACGTAGATCAGGGAAGAAAGT,-0.225,-0.715,-0.134,-0.538,-0.345,-0.566,1.09,-0.183,0.419,-0.327
TAGCCTAGGTCATGAGGGCCAGTATAGTGTCGGC,3.91,3.07,0.189,1.73,-0.262,3.69,2.94,2.69,0.483,1.94

# From the supplement of paper PMC6555819
